About 79,000 compounds went through this panel and 15% of them were active in at least one assay; those are over-represented in the sample as a whole. The source made the active and inactive calls. Cut-off read from the data, not from the text of the source: active = growth inhibition above about 70%; inactive = the rest.
What was measured:
[1] = NCI Yeast Anticancer Drug Screen. Data for the rad50 strain (AID 155);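 note: 0% = growth of vehicle-only cultures of the same strain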; details: S. cerevisiae rad50 strain growth inhibition, stronger effect = higher value
Procedure, shortened: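 Vehicle-treated cultures provide the reference for the growth inhibition reported for compound-exposed, repair-deficient yeast.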

[2] = NCI Yeast Anticancer Drug Screen. Data for the mec2-1 strain (AID 157); details: S. cerevisiae mec2-1 strain, stronger effect = higher value
Procedure, shortened: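 Vehicle-treated cultures served as reference for growth inhibition of compound-exposed mec2-1 yeast.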

[3] = NCI Yeast Anticancer Drug Screen. Data for the sgs1 mgt1 strain (AID 161);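 note: 0% = growth of cultures given vehicle only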; details: S. cerevisiae sgs1 mgt1 strain, stronger effect = higher value
Procedure, shortened: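 Genetically altered yeast, compound exposure, growth inhibition relative to vehicle.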

[4] = NCI Yeast Anticancer Drug Screen. Data for the cln2 rad14 strain (AID 165);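 note: 0% = growth equal to vehicle treated cultures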; details: S. cerevisiae cln2 rad14 strain, stronger effect = higher value
Procedure, shortened: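 Each compound was tested on cln2 rad14 yeast. Inhibition of growth was calculated against vehicle-exposed controls.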

[5] = NCI Yeast Anticancer Drug Screen. Data for the bub3 strain (AID 167); details: S. cerevisiae bub3 mutant strain, stronger effect = higher value
Procedure, shortened: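 Mutant yeast screening strain plus compound; vehicle-treated cultures serve as the 0% inhibition reference.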

[6] = NCI Yeast Anticancer Drug Screen. Data for the mlh1 rad18 strain (AID 175); details: S. cerevisiae mlh1 rad18 strain growth inhibition, stronger effect = higher value
Procedure, shortened: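 Vehicle-treated cultures served as the reference for growth inhibition in a yeast strain carrying DNA damage repair alterations exposed to each compound.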

[7] = at 5.0 µM (retest, dose inferred, filed as 0.5)
[8] = at 50.0 µM (retest, dose inferred, filed as 5.0)

Structure (SMILES)	growth inhibition [1, 7]	growth inhibition [1, 8]	growth inhibition ([1]; at 50.0 µM)	growth inhibition [2, 7]	growth inhibition [2, 8]	growth inhibition ([2]; at 50.0 µM)	growth inhibition [3, 7]	growth inhibition [3, 8]	growth inhibition ([3]; at 50.0 µM)	growth inhibition [4, 7]	growth inhibition [4, 8]	growth inhibition ([4]; at 50.0 µM)	growth inhibition [5, 7]	growth inhibition [5, 8]	growth inhibition ([5]; at 50.0 µM)	growth inhibition [6, 7]	growth inhibition [6, 8]	growth inhibition ([6]; at 50.0 µM)
Cc1cc(NC(=S)SCc2ccc3c(c2)OCO3)ccc1Br	38% (inactive)	98% (active)	89.7% (active)	28% (inactive)	98% (active)	91.6% (active)	54% (inactive)	98% (active)	91.2% (active)	40% (inactive)	99% (active)	87.2% (active)	49% (inactive)	98% (active)	91.2% (active)	34% (inactive)	98% (active)	89.7% (active)
O=Cc1ccc(O)cc1O	8% (inactive)	24% (inactive)	58.5% (inactive)	8% (inactive)	16% (inactive)	29.6% (inactive)	7% (inactive)	15% (inactive)	25.8% (inactive)	4% (inactive)	14% (inactive)	-38.6% (inactive)	7% (inactive)	10% (inactive)	55.4% (inactive)	1% (inactive)	13% (inactive)	59% (inactive)
CC(=O)/C(=C\c1ccc(N(C)C)cc1)C(C)=[N+](C)C(=O)c1c(/[N+](C)=C(C)\C(=C\c2ccc(N(C)C)cc2)C(C)=O)ncn1C	31% (inactive)	47% (inactive)	87.7% (active)	14% (inactive)	70% (active)	7.45% (inactive)	47% (inactive)	66% (inactive)	77.3% (active)	-5% (inactive)	43% (inactive)	24.7% (inactive)	10% (inactive)	43% (inactive)	43.4% (inactive)	49% (inactive)	53% (inactive)	85% (active)
CCc1ccccc1NC1=C(Cl)C(=O)c2ccccc2C1=O	99% (active)	98% (active)	-1.85% (inactive)	100% (active)	99% (active)	10.8% (inactive)	100% (active)	99% (active)	1.85% (inactive)	77% (active)	99% (active)	-20.3% (inactive)	99% (active)	99% (active)	-0.2% (inactive)	99% (active)	98% (active)	10% (inactive)

Source: PubChem BioAssay (NCI)
